Assay outcomes from PubChem BioAssay.
Sampled rows, rich in hits. Any-hit rate of the full collection: about 1.6%.
PG9 Ab binder: binders of HIV-1 gp120 antibody PG9, primary screen, biochemical, TR-FRET; HIV-1 gp120 / PG9 antibody interaction; TR-FRET gp120-PG9 antibody binding; inhibition, % at 6.7 µM; actives 0.43% (n = 360,000); AID 624416, 2012; in the data active = inhibition above about 8.5%
NR1D1 modulator: modulators of Rev-erb alpha DNA binding, primary screen, biochemical, FITC-DNA, fluorescence polarization, uHTS | Rev-erbα–FITC-DNA binding, 90 min | activity, % at 10 µM | actives 0.79% (n = 370,000) | AID 1259318, 2017;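 active = activity above about 14%, limit read from the data; passing the limit was not always enough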;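 note: 0% = DMSO wells with 35 nM protein and 100% = DMSO wells with 750 nM protein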
Target sequence (P20393 whole entry, looked up): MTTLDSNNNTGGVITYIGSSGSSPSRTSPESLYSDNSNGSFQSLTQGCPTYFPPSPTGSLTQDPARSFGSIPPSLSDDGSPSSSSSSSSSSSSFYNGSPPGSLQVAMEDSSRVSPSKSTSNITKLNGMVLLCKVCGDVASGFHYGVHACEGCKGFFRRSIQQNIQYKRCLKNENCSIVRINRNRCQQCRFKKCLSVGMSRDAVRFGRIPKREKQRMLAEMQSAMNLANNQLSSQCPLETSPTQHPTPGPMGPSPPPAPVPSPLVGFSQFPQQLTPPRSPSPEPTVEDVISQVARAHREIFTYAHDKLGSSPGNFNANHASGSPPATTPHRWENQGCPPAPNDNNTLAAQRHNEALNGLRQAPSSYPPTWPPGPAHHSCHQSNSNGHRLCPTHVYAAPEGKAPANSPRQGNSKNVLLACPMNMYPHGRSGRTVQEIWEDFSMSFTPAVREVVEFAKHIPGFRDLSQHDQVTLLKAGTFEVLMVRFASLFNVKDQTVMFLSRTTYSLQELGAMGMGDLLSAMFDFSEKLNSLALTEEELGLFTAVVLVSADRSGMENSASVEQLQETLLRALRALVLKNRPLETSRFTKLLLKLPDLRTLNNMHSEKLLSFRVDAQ
NPR2 activator: human GC-B receptor activators, primary screen, HEK293 GC-B cells, cGMP TR-FRET, EC30 CNP; Atrial natriuretic peptide receptor 2 (Homo sapiens), P20594; 0% at EC30 CNP, 100% saturating CNP; activation, % at 10 µM; actives 0.11% (n = 370,000); AID 1920062, 2024;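 active = activation at 10 µM reaching about 35% in either raw or pattern-adjusted values, limit read from the data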
V-ATPase pHluor: regulators of yeast V-ATPase proton pumping, primary screen, pHLuorin cytosolic pH fluorescence. actives 0.37% (n = 350,000). S. cerevisiae. response, % at 10 µM; in the data active = response mostly above about 7.3%, no sharp cut-off; inactive = mostly below about 5.4%; note: actives read high
GC-A act: GC-A stimulated cGMP production enhancers – HEK293 GC-A cells, cGMP TR-FRET, EC30 ANP, primary screen. Atrial natriuretic peptide receptor 1 (Homo sapiens), P16066. actives 0.14% (n = 370,000). 0% at EC30 ANP, 100% saturating ANP. AID 1671463, 2021. activation, % at 10 µM; in the data active = activation above about 40%
VATPase regulator: yeast V-ATPase proton pumping modulators, confirmation, S. cerevisiae, pH-sensitive GFP, second cherry-pick | shares compounds with V-ATPase pHluor | response, % at 10 µM | S. cerevisiae pHLuorin cytosolic pH, V-ATPase proton transport | actives 2% (n = 980); in the data active = response above about 24%;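 note: plate controls were vehicle wells for no effect and positive control wells for full effect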
Numbers without * were called inactive; . = no result given.

SMILES	PG9 Ab binder	NR1D1 modulator	NPR2 activator	V-ATPase pHluor	GC-A act	VATPase regulator
O=C(Nc1ccc(F)cc1F)C1CCCN1S(=O)(=O)c1cccnc1 (stereo unspecified)	.	1.3	-2.3	.	1.9	.
CCCCCN1CCCCC(NC(=O)C(C)(C)C)C1=O (stereo unspecified)	.	-3.3	-1.7	.	3.5	.
CCCCn1c(N)c(N(CC)C(=O)c2cccc(F)c2)c(=O)[nH]c1=O	2.8	-4.2	1.8	2.6	4.3	.
CC(c1ccon1)N(C)Cc1c(C(=O)N(C)Cc2ccccc2)nc2ccccn12 (stereo unspecified)	-2.3	-0.9	-7.7	8.1*	-3.3	-4.0
CN(C)c1cccc(C(=O)OCC(=O)N(C)c2ccccc2)c1	-2.2	-1.5	-3.8	-2.0	-0.2	.
Cc1ccc(C)c(NC(=S)N/N=C/C(C)c2ccccc2)c1 (stereo unspecified)	-1.1	-3.5	0.3	15.4*	1.8	2.7
O=c1[nH]c(SCCOc2cccc3ccccc23)nc2ccccc12	-12.1	-1.2	-7.0	-1.2	-4.1	.
Cc1nc2c(-c3ccc(F)cc3)c(C)nn2c(C)c1CCC(=O)N1CCN(c2ccccc2)CC1	-0.4	9.1	-10.6	11.8*	-8.2	2.1
Cc1ccc(CNC(=O)OC(C)(C)C)c(/C=C/S(=O)(=O)NCc2ccc(F)cc2)c1	.	5.2	-1.0	.	-3.1	.
CCN(CC)C(=O)CNC(=O)Cc1ccc(Cl)cc1	1.8	-3.9	6.9	9.5*	5.0	2.4
CC(C)NC(=O)COc1ccccc1C#N	-1.0	-6.7	4.5	13.9*	2.8	-1.6
O=P(O)(O)C(O)(Cc1cnc2ccccn12)P(=O)(O)O	.	1.6	.	.	.	.
CCCCCn1nc(C(=O)N(CCOC)c2c(N)n(CCCC)c(=O)[nH]c2=O)c2ccccc2c1=O	-1.2	5.2	0.8	13.1*	-0.1	-1.6
COc1ccc(OCCC(=O)OCC(=O)NCCc2ccccc2)cc1	-0.8	5.7	-1.0	7.6*	-1.7	0.2
CNC(=O)[C@@H](NC(=O)[C@H](CC(C)C)[C@H](O)C(=O)NO)C(C)(C)C	.	-2.0	-7.9	.	3.2	.
COc1cccc(C(=O)N/N=c2\sc3ccccc3n2C)c1	-2.3	-6.2	-2.9	-1.1	0.7	.
Cn1cccc1CC(=O)NNC(=S)Nc1ccc(F)cc1	-2.3	-4.0	0.3	-2.5	-1.3	.
CCCn1c(SCC(=O)c2ccc3c(c2)NC(=O)CO3)nc2ccccc21	-1.9	0.7	-3.8	-4.9	-0.8	.
O=c1oc(CCCO)cc2ccc(C#Cc3ccsc3)cc12	-0.4	5.7	-13.7	-1.7	2.3	.
Cc1ccc(C(=O)NN2C(=O)/C(=C/c3cn(C)c4ccccc34)SC2=S)cc1	-1.6	8.8	9.6	-3.9	-0.7	.
COC(=O)[C@]12C[C@H](CC(=O)NCc3cccc4ccccc34)C(=O)N(Cc3ccco3)C1=C[C@H](C(C)C)O[C@@H]2C1CC1	.	3.4	-7.5	.	-4.8	.
CCC/C=C/c1ccc(CN2C(CC(C)C)C(=O)N(Cc3cn(CCC4OCCO4)nn3)CCS2(=O)=O)cc1 (stereo unspecified)	-2.4	3.8	-1.0	9.2*	1.3	-2.6
CCCCn1c(N)c(N(CC)C(=O)c2cccc(OCc3ccccc3)c2)c(=O)[nH]c1=O	2.0	3.4	2.5	10.8*	5.2	-0.4
Cc1nc2ccccc2n1CC(=O)OCC(=O)NCc1ccccc1	0.5	-1.7	0.4	-1.2	2.8	.
C#CCSC1=C(C#N)C(c2cccs2)C(C(=O)OCC)=C(C)N1 (stereo unspecified)	-0.9	5.9	-4.5	-5.2	-5.0	.
C[C@H](CO)N1C[C@H](C)[C@@H](CN(C)S(=O)(=O)c2ccc(C#N)cc2)OCc2cnnn2CCCC1=O	0.0	2.9	-2.4	4.1*	1.1	1.7
COC(=O)[C@]12C[C@H](CC(=O)N3CCN(C(=O)c4ccco4)CC3)C(=O)N(Cc3cccc4ccccc34)C1=C[C@H](COCc1ccccc1)O[C@@H]2C	.	-5.3	4.9	.	-0.3	.
COc1ccc(C(=O)Nc2cc(C)nn2-c2ccc(F)cc2)cc1	0.1	1.5	2.3	11.4*	0.5	-4.5
COc1ccc(Cn2cc(CN3CC=CS3(=O)=O)nn2)cc1	.	2.4	4.3	.	1.0	.
COC(=O)c1ccc(C2NC(=S)N(c3ccccc3)C(C)=C2C(=O)Nc2ccccc2OC)cc1 (stereo unspecified)	0.0	-2.9	5.5	11.0*	1.6	3.6
